# Experimental data as given in ChEMBL document CHEMBL1201862, “PubChem BioAssay data set” (2004).
# Hit rate of the full screen: of about 400,000 compounds, about 2,100 (0.53%) were called active. About 14% were inconclusive and are not listed. No rule for the calls is given here. This excerpt belongs to a sample that is enriched for actives.
# Biological target: Ataxin-2 (Homo sapiens) (UniProt Q99700)
# Test: qHTS for Inhibitors of ATXN expression.
# Type: functional
# Ataxin-2 (Homo sapiens), sequence (Q99700 whole entry): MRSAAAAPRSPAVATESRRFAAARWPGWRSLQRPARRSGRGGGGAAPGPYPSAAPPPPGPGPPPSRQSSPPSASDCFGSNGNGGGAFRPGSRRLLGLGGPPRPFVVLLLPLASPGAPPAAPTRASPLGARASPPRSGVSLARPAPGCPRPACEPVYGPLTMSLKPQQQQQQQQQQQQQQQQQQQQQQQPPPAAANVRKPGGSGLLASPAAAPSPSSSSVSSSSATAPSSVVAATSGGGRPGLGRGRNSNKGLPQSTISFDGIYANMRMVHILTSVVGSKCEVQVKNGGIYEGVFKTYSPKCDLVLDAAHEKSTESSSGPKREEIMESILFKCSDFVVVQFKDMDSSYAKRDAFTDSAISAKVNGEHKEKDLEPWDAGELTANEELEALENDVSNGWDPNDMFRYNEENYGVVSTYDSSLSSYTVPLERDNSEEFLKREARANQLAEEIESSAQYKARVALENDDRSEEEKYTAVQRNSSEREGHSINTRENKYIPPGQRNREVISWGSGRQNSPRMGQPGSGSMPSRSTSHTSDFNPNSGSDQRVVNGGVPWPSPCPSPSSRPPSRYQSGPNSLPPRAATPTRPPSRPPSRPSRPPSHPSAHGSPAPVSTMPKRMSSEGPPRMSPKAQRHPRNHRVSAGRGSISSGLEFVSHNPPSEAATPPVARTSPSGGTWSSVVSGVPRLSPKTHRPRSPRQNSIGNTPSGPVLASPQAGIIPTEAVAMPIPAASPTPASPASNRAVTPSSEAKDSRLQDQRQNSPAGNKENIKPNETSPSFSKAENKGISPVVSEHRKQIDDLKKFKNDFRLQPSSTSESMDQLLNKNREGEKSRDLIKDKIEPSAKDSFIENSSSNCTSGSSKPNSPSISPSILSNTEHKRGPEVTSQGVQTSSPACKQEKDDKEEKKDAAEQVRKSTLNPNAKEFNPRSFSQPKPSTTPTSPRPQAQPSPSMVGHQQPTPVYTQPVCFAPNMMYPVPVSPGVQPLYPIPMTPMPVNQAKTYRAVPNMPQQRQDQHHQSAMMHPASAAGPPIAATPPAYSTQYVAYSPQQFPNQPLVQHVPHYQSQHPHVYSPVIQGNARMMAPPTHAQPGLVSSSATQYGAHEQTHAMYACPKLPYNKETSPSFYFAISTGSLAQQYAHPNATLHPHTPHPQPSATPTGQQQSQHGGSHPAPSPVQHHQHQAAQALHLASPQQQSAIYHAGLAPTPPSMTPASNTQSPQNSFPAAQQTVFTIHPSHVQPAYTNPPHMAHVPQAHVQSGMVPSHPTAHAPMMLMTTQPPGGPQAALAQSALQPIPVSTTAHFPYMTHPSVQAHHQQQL
row,Compound,Potency
1,COc1cccc(OC)c1-c1nn2c(-c3cc(-c4ccccc4)[nH]n3)nnc2s1,31.6 µM (active)
2,Nc1nc(Cl)cc(=O)n1Cc1ccc(Cl)cc1,inactive
3,CCOCCCn1c(=N)c(C(=O)NC(C)c2ccccc2)cc2c(=O)n3cccc(C)c3nc21 (stereo not drawn),inactive
4,CC(Nc1nc(-c2ccc(F)cc2)cs1)c1nc2cc(Cl)c(Cl)cc2n1CCCO (stereo not drawn),39.8 µM (active)
5,CC(=O)N1CCC(=NNc2ncc(C(F)(F)F)cc2Cl)CC1,inactive
6,CCN(CCNCC(O)COc1ccccc1C(C)C)c1cccc(C)c1 (stereo not drawn),39.8 µM (active)
7,Cc1ccc(/C(=N/Nc2nc3ccccc3s2)C2=C(O)c3ccccc3C2=O)cc1,inactive
8,FC(F)(F)c1ccccc1C1=CC(c2ccccc2)n2ncnc2N1 (stereo not drawn),inactive
9,CC(C)OCCCN(C)C1CCN(S(=O)(=O)c2ccc(-c3cc(C(F)(F)F)no3)s2)CC1,inactive
10,COc1ccccc1C1CN(c2ccccc2)N=C1c1cccs1 (stereo not drawn),inactive
11,O=C(CNC(=S)N(CCCN1CCOCC1)Cc1cccs1)NCc1ccccc1,inactive
12,CCCCCCCCN1C(=O)[C@H](CC(=O)N2CCN(C(=O)c3ccco3)CC2)C[C@@]2(C(=O)OCC)CCCC=C12,14.1 µM (active)
13,CCOC(=O)C1CCCc2c1[nH]c1ccc(Cl)cc21 (stereo not drawn),inactive
14,NC(COCc1ccccc1)c1csc(NC(=O)Nc2cccc(C(F)(F)F)c2)n1 (stereo not drawn),39.8 µM (active)
15,CC1=C(C(=O)N(C(C)C)C(C)C)CC(CC(=O)NCc2cccc3ccccc23)C(=O)N1CCC1=CCCCC1 (stereo not drawn),39.8 µM (active)
16,CC(C)(C)OC(=O)NNc1c2ccccc2nc2ccccc12,inactive
17,CN1CCN(Cc2c(O)ccc3cc(-c4ccccn4)c(=O)oc23)CC1,inactive
18,O=C(c1ccccc1NS(=O)(=O)c1ccc([N+](=O)[O-])cc1[N+](=O)[O-])N1O[C@@H]2C=C[C@H]1C2,22.4 µM (active)
19,Cc1sc(NC(=O)c2ccco2)nc1-c1ccc2c(c1)CC(C)N2C(=O)C1CC1 (stereo not drawn),28.2 µM (active)
20,NC(c1ccccc1)c1csc(NC(=O)Nc2ccc(OC(F)(F)F)cc2)n1 (stereo not drawn),39.8 µM (active)
21,O=C(COC(=O)Cn1cnc2ccccc2c1=O)NCc1ccccc1Cl,inactive
22,COc1cc(NS(=O)(=O)c2ccc(N/C=C\C(=O)c3ccc(F)cc3)cc2)nc(OC)n1,inactive
23,COCCNC(=O)c1cc2nc3c(c(C(F)(F)F)n2n1)CCc1ccccc1-3,inactive
